Laboratory results: PubChem BioAssay AID1159580 (chemical genetic matrix, 2015)
Out of some 5,500 compounds screened, about 2,000 (36%) were called active. About 18% were inconclusive and are not listed. No stated cut-off is given here; in the data, active means normalized growth mostly below about 0.91 (no sharp cut-off); inconclusive means no clear call, values can overlap the other calls; inactive means mostly above about 0.92. The list shows a part of the results.

Assay: chemical genetic growth profiling, strain panel (AID 1159580);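 further: tested at 20 µM; growth read once vehicle control cultures reached saturation at 30 °C; 1 = growth at the plate median or of vehicle wells; lower values mean less growth of the strain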
Conditions: growth OD

Measured: normalized growth

O=C1C[C@@H](c2ccc(O)cc2)Oc2cc(O)cc(O)c21
inactive: S. cerevisiae deletion strains, locus YJR075W, strain HOC1, active compounds read low 1.02 | S. cerevisiae deletion strains, locus YKL009W, strain mrt4, active compounds read low 1 | S. cerevisiae deletion strains, locus YKL068W, active compounds read low 0.998 | S. cerevisiae deletion strains, locus YKL085W, strain MDH1 (second series), active compounds read low 1 | S. cerevisiae deletion strains, locus YKL085W, strain MDH1, active compounds read low 1 | S. cerevisiae deletion strains, locus YKL160W, strain elf1, active compounds read low 0.985 | S. cerevisiae deletion strains, locus YKL190W, strain CNB1, active compounds read low 1.01 | S. cerevisiae deletion strains, locus YKR001C, strain vps1, active compounds read low 0.999 | S. cerevisiae deletion strains, locus YKR026C, strain gcn3, active compounds read low 0.962 | S. cerevisiae deletion strains, locus YKR091W, strain srl3, active compounds read low 0.973 | S. cerevisiae deletion strains, locus YLL001W, strain dnm1, active compounds read low 0.944 | S. cerevisiae deletion strains, locus YLL026W, active compounds read low 0.967 | S. cerevisiae deletion strains, locus YLL041C, strain sdh2, active compounds read low 0.977 | S. cerevisiae deletion strains, locus YLR027C, strain aat2, active compounds read low 0.982 | S. cerevisiae deletion strains, locus YLR039C, strain RIC1, active compounds read low 1 | S. cerevisiae deletion strains, locus YLR058C, strain SHM2, active compounds read low 1.01 | S. cerevisiae deletion strains, locus YLR102C, strain apc9, active compounds read low 1.02 | S. cerevisiae deletion strains, locus YLR113W, strain HOG1, active compounds read low 0.967 | S. cerevisiae deletion strains, locus YLR221C, strain rsa3, active compounds read low 0.975 | S. cerevisiae deletion strains, locus YLR258W, strain gsy2, active compounds read low 0.968 | S. cerevisiae deletion strains, locus YLR262C, strain YPT6 (second series), active compounds read low 0.962 | S. cerevisiae deletion strains, locus YLR262C, strain YPT6, active compounds read low 0.992 | S. cerevisiae deletion strains, locus YLR268W, strain sec22, active compounds read low 1.01 | S. cerevisiae deletion strains, locus YLR320W, strain mms22, active compounds read low 0.959 | S. cerevisiae deletion strains, locus YLR330W, strain CHS5, active compounds read low 1.02 | S. cerevisiae deletion strains, locus YLR342W, strain FKS1 (second series), active compounds read low 0.989 | S. cerevisiae deletion strains, locus YLR342W, strain FKS1, active compounds read low 0.963 | S. cerevisiae deletion strains, locus YLR357W, strain rsc2, active compounds read low 0.935 | S. cerevisiae deletion strains, locus YLR370C, strain arc18, active compounds read low 0.957 | S. cerevisiae deletion strains, locus YLR371W, strain rom2, active compounds read low 1.03 | S. cerevisiae deletion strains, locus YLR384C, strain iki3, active compounds read low 0.959 | S. cerevisiae deletion strains, locus YLR418C, strain cdc73, active compounds read low 1.03 | S. cerevisiae deletion strains, locus YML016C, strain PPZ1, active compounds read low 1.01 | S. cerevisiae deletion strains, locus YML032C, strain rad52, active compounds read low 1.01 | S. cerevisiae deletion strains, locus YML120C, strain ndi1, active compounds read low 0.957 | S. cerevisiae deletion strains, locus YML124C, strain tub3, active compounds read low 1.02 | S. cerevisiae deletion strains, locus YMR058W, strain fet3, active compounds read low 0.955 | S. cerevisiae deletion strains, locus YMR078C, strain ctf18, active compounds read low 1.02 | S. cerevisiae deletion strains, locus YMR125W, strain sto1, active compounds read low 0.938 | S. cerevisiae deletion strains, locus YMR129W, active compounds read low 0.966 | S. cerevisiae deletion strains, locus YMR205C, strain PFK2, active compounds read low 0.942 | S. cerevisiae deletion strains, locus YMR223W, strain ubp8, active compounds read low 1.01 | S. cerevisiae deletion strains, locus YMR231W, strain pep5, active compounds read low 0.976 | S. cerevisiae deletion strains, locus YMR263W, strain SAP30, active compounds read low 1.01 | S. cerevisiae deletion strains, locus YMR307W, strain GAS1, active compounds read low 0.994 | S. cerevisiae deletion strains, locus YNL067W, strain RPL9B, active compounds read low 1.01 | S. cerevisiae deletion strains, locus YNL071W, strain lat1, active compounds read low 0.967 | S. cerevisiae deletion strains, locus YNL128W, strain TEP1, active compounds read low 1.02 | S. cerevisiae deletion strains, locus YNL153C, strain GIM3, active compounds read low 1.01 | S. cerevisiae deletion strains, locus YNL183C, strain NPR1, active compounds read low 0.936 | S. cerevisiae deletion strains, locus YNL209W, strain ssb2, active compounds read low 0.966 | S. cerevisiae deletion strains, locus YNL233W, strain BNI4, active compounds read low 0.999 | S. cerevisiae deletion strains, locus YNL248C, strain rpa49, active compounds read low 0.969 | S. cerevisiae deletion strains, locus YNL250W, strain rad50, active compounds read low 1.01 | S. cerevisiae deletion strains, locus YNL271C, strain bni1, active compounds read low 1.01 | S. cerevisiae deletion strains, locus YNL298W, strain CLA4, active compounds read low 1.03 | S. cerevisiae deletion strains, locus YNL307C, strain MCK1, active compounds read low 1.01 | S. cerevisiae deletion strains, locus YNL322C, strain KRE1 (second series), active compounds read low 0.982 | S. cerevisiae deletion strains, locus YNL322C, strain KRE1, active compounds read low 1.01 | S. cerevisiae deletion strains, locus YNR049C, strain mso1, active compounds read low 0.959 | S. cerevisiae deletion strains, locus YNR052C, strain pop2, active compounds read low 1.01 | S. cerevisiae deletion strains, locus YOL006C, strain TOP1, active compounds read low 0.997 | S. cerevisiae deletion strains, locus YOL012C, strain htz1 0.851 | S. cerevisiae deletion strains, locus YOL147C, strain pex11, active compounds read low 1.02 | S. cerevisiae deletion strains, locus YOR001W, strain rrp6, active compounds read low 0.983 | S. cerevisiae deletion strains, locus YOR061W, strain CKA2, active compounds read low 1.02 | S. cerevisiae deletion strains, locus YOR069W, strain VPS5, active compounds read low 1.01 | S. cerevisiae deletion strains, locus YOR070C, strain gyp1, active compounds read low 0.964 | S. cerevisiae deletion strains, locus YOR080W, strain dia2, active compounds read low 0.976 | S. cerevisiae deletion strains, locus YOR083W, strain WHI5, active compounds read low 0.996 | S. cerevisiae deletion strains, locus YOR106W, strain vam3, active compounds read low 0.963 | S. cerevisiae deletion strains, locus YOR136W, strain idh2, active compounds read low 1.02 | S. cerevisiae deletion strains, locus YOR144C, strain elg1, active compounds read low 1.01 | S. cerevisiae deletion strains, locus YOR184W, strain ser1, active compounds read low 1 | S. cerevisiae deletion strains, locus YOR231W, strain MKK1, active compounds read low 0.95 | S. cerevisiae deletion strains, locus YOR265W, strain rbl2, active compounds read low 0.969 | S. cerevisiae deletion strains, locus YOR270C, strain vph1, active compounds read low 0.902 | S. cerevisiae deletion strains, locus YOR290C, strain snf2, active compounds read low 0.923 | S. cerevisiae deletion strains, locus YOR316C, strain cot1, active compounds read low 1.01 | S. cerevisiae deletion strains, locus YPL051W, strain arl3, active compounds read low 0.984 | S. cerevisiae deletion strains, locus YPL055C, strain LGE1, active compounds read low 1.02 | S. cerevisiae deletion strains, locus YPL078C, strain atp4, active compounds read low 0.971 | S. cerevisiae deletion strains, locus YPL106C, strain sse1, active compounds read low 0.957 | S. cerevisiae deletion strains, locus YPL240C, strain hsp82, active compounds read low 0.978 | S. cerevisiae deletion strains, locus YPL241C, strain CIN2, active compounds read low 1 | S. cerevisiae deletion strains, locus YPL256C, strain CLN2, active compounds read low 0.921 | S. cerevisiae deletion strains, locus YPR119W, strain clb2, active compounds read low 1.01 | S. cerevisiae deletion strains, locus YPR141C, strain kar3, active compounds read low 1.01 | S. cerevisiae deletion strains, locus YPR163C, strain tif3, active compounds read low 1 | S. cerevisiae deletion strains, locus YPR167C, strain met16, active compounds read low 1.01 | S. cerevisiae deletion strains, strain wtn01, active compounds read low 1.02 | S. cerevisiae strains, strain wild type, active compounds read low 1.01
